NPC1 prom act: NPC1 promoter activation. Huh7 NPC1 promoter luciferase reporter, 24 h. Potency, µM (highest dose often 9.22 µM), without a hit: at the highest dose activation, usual class: activators. 2.4% of 320,000 active; note: % of control where 0% means no effect; nearly all actives have a fitted effect of over 60% in size
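Quantitative HTS used a cell-based reporter: Huh7 cells stably bearing the NPC1 promoter upstream of luciferase were treated with compounds for 24 h, and promoter activation was read as luminescence.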
FLuc counter: firefly luciferase modulation, counter-screen for miR-21 project; P08659; purified FLuc, Km substrates, luminescence inhibition; Potency, µM (titrated, usually from 57.5 µM), without a hit: at the highest dose activity change, negative = inhibition, most hits filed as inhibitors; 6.9% of 360,000 active;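 note: plate controls were vehicle for no effect and reference inhibitor for full effect; nearly all actives have a fitted effect of over 55% in size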
Target sequence (P08659 whole entry, looked up): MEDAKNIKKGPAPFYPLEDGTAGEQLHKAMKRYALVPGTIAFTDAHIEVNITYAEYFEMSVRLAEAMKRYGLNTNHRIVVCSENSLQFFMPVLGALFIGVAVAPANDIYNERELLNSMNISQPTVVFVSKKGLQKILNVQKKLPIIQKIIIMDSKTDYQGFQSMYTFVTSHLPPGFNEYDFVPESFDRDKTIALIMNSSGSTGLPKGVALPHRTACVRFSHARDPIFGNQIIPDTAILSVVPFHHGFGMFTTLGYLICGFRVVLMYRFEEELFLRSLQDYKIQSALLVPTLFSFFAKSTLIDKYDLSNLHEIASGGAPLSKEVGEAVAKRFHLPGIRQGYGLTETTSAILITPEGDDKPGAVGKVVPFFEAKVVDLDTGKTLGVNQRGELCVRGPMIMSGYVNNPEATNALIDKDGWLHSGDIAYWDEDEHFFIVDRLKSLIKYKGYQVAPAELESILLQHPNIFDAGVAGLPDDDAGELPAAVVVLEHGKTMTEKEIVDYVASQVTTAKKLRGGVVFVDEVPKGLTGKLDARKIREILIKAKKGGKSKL
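Purified P. pyralis luciferase (10nM final) with 10uM D-luciferin and 10uM ATP (Km levels) in 50mM Tris acetate pH 7.5, 10mM Mg acetate, 0.01% Tween-20, 0.05% BSA; qHTS 6-point titration, ~60 µM downward; luminescence read.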
Rab9 promoter act: Rab9 promoter activation. Huh7 Rab9 promoter-luciferase reporter, luminescence, 24 h. Potency, µM (top dose mostly 9.22 µM), for inactives: at the highest dose activation, negative = inhibition, most hits filed as activators. 2.8% of 320,000 active. AID 485297; note: % of control where 0% means no effect; nearly all actives have a fitted effect of over 60% in size
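Huh7 cells stably carrying Rab9 promoter–luciferase reporter, plated 1500 cells/well, compound added after 2 h and incubated 24 h at 37 °C; luciferase luminescence then read after 10 min with detection reagent.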
SMN2 splice enh: enhancers of SMN2 splice variant expression; HEK293 SMN2-luciferase splicing reporter, luminescence, 30-36 h; Potency, µM (series often up to 46.1 µM), without a hit: at the top dose activity change, positive = activation, hits mostly activators; 2.8% of 210,000 active; AID 1458; note: % of control where 0% means no effect; nearly all actives have a fitted effect of over 55% in size
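HEK293 cells carry an SMN2 […]–luciferase reporter in which exon 7 inclusion puts luciferase in frame. Cells were plated 10-12 h before compound addition, then incubated 30-36 h at 37C. ONE-Glo luminescence was read; sodium butyrate at 4.5 mM final served as control.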
Luc counter: blocks Kinase-Glo luciferase, a counter-screen artifact | Q27757 | Kinase-Glo luciferase, ATP luminescence, 8 min | Potency, µM (highest dose often 38.3 µM), for inactives: top-dose activity change, negative = inhibition, hits mostly inhibitors | 0.28% of 200,000 active; note: % is set by controls: 0 for no effect and ±100 for the full control effect; nearly all actives have a fitted effect of over 60% in size
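Inhibition of Kinase-Glo luciferase light generation was assessed at 10 uM ATP in pH 7.2 imidazole buffer, with luminescence measured after eight minutes at ambient temperature.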
ELG1 genotox: induces genotoxicity in HEK293T cells with luciferase-tagged ELG1; HEK293T ELG1-luciferase reporter, luminescence, 16 h; Potency, µM (series often up to 46 µM), inactives show at the highest dose activity change, positive = activation, most hits filed as activators; 1.3% of 330,000 active; note: % of control where 0% means no effect; nearly all actives have a fitted effect of over 60% in size
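HEK293T cells expressing luciferase-tagged ELG1 were treated with compound or DMSO for 16 hr at 37°C. Luciferase activity was then read after 30 min with ONE-Glo at room temperature; rising signal flags genetic stress.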
* marks the source's active call; other numbers are inactive results; u = inconclusive; x = no result given; [ ] = dose if it differs, or a comment. Compounds with a hit are over-represented: about 7.5% of the library has one in this group of screens. Calls come from the whole dose curve; as a rule, active = well fitted curve in the direction sought with a large enough effect; inconclusive = small, poorly fitted or top-dose-only effect, or another doubt; inactive = no such curve, though single readings can be large; an effect the other way counts as inactive or inconclusive. Potency is the fitted concentration of half-maximal effect.

SMILES	NPC1 prom act	FLuc counter	Rab9 promoter act	SMN2 splice enh	Luc counter	ELG1 genotox
CCOC(=O)c1sc(Nc2nc3cc4c(cc3s2)OCO4)cc1C	u	2.7µM*	u	u	0%	2%
CCCS(=O)(=O)Nc1cc(-c2cn3ccc(C)cc3n2)ccc1C	x	9.5µM*	x	15%	x	x
Cc1cccc(Cc2c(C)nc3nc(SCC(=O)NCc4ccc(F)cc4)nn3c2C)c1	x	-9%	x	-30%	x	x
Cc1ccc(C)c2sc(N3CCN(C(=O)c4ccco4)CC3)nc12	x	-15%	x	x	x	x
O=C(N/N=C1\CCc2ccccc21)c1ccc(O)cc1	2.8µM*	7.6µM*	2.8µM*	18µM*	-27%	4.6µM*
COc1ccc(-c2csc(Nc3cc(C)ccn3)n2)cc1C	21%	8.5µM*	u	x	x	2%
Cc1[nH]c2ccc(C(=O)O)cc2c1C	7%	-4%	0%	4%	4%	7%
Clc1ccc(-c2nc3nc4ccccc4nc3n2Cc2ccco2)cc1	0%	u	4%	18µM*	-6%	23µM*
Cc1ccc(NC(=O)C2CCCN(c3ncnc4onc(C)c34)C2)c(Cl)c1 (stereo not drawn)	x	5%	x	x	x	x
Cc1nc2nc(-c3cccnc3)nn2c(C)c1Cl	15%	-10%	5%	x	u	u
O=C(NCCCNC(=O)c1cccs1)c1cccs1	8%	1%	3%	0%	4%	3%
Cc1ccc2oc(-c3cccc(NC(=S)NC(=O)/C=C/c4ccco4)c3)nc2c1	29%	15µM*	u	-29%	-5%	15%
Clc1ccc(-c2cnc(Oc3ccccc3)nc2)cc1	0.79µM*	2.7µM*	2.8µM*	14µM*	-2%	u
O=c1c2ccccc2oc2nc(-c3ccco3)n(-c3ccccc3)c(=O)c12	u	3%	u	13µM*	0%	9%
CCn1nc(C)c2c(-c3ccccc3)cc(=O)n(C(C)C(=O)NCCc3ccc(Cl)cc3)c21 (stereo not drawn)	x	0%	x	x	x	x
CCOC(=O)c1c(C)[nH]c(N=Nc2ccc(C)cc2C)c1C	u	15µM*	0.25µM*	11%	2%	u
COc1ccc(/C=C/c2cc(C(=O)O)c3ccccc3n2)cc1	u	0.067µM*	u	x	x	-15%
Cc1ccc(-n2nc(C)c3c2OC(N)=C(C#N)C3c2ccc(C)o2)cc1 (stereo not drawn)	13%	u	4%	7%	-8%	-2%
CC(C)C[C@@H]1NC(=O)[C@H](Cc2ccc(O)cc2)NC(=O)[C@H](CCC(N)=O)NC(=O)c2cc([N+](=O)[O-])cc(I)c2NCC[C@@H](C(N)=O)NC1=O	-4%	0%	2%	18µM*	3%	1%
COc1ccc(-c2noc(COc3ccc4c(c3)OCO4)n2)cc1	-4%	5%	2%	2%	5%	0%
Cc1cc(OCC(=O)NNC(=O)c2ccncc2)ccc1C(C)C	-2%	8.5µM*	-4%	x	x	2%
OC[C@@H]1O[C@@H](O)[C@H](N=Cc2ccc3c(c2)OCO3)[C@@H](O)[C@@H]1O	x	x	x	4%[9.22 µM]	1%[7.66 µM]	x
O=C(CNc1ccc(F)cc1)N/N=C1\CCCc2ccccc21	-2%	4%	1%	-3%	-2%	-3%
O=C(Cn1cncn1)NCc1cc(F)ccc1F	-3%	0%	-2%	x	5%	3%
CC(C)(C)c1nnc(NC(=O)COc2ccc3c(c2)OCO3)s1	3.5µM*	12µM*	u	x	x	u
SMILES	NPC1 prom act	FLuc counter	Rab9 promoter act	SMN2 splice enh	Luc counter	ELG1 genotox
Cc1ccc2nc(C)c(C(=O)N/N=C/c3ccco3)cc2c1	0%	u	0%	7%	-3%	4%
Cc1ccc(/C(O)=C2/C(=O)C(=O)N(CC(=O)O)C2c2ccc([N+](=O)[O-])cc2)cc1 (stereo not drawn)	-1%	5%	4%	x	x	0%
CCC(=O)Nc1ccc(NC(=O)c2ccccn2)cn1	1.3µM*	11µM*	0.63µM*	14µM*	-18%	2.5µM*
Cc1cc(=O)oc2c(OS(C)(=O)=O)c(OS(C)(=O)=O)ccc12	x	x	x	-7%[9.22 µM]	-1%[7.66 µM]	x
COc1ccc(S(=O)(=O)Nc2cc(-c3cn4ccc(C)cc4n3)ccc2C)cc1OC	x	15µM*	x	19%	x	x
Cc1cc(C)cc(OCC(=O)O/N=C(\N)c2ccccn2)c1	-4%	u	-8%	5%	-2%	u
Oc1nc(Nc2ccccc2)sc1/C=C1\C=Nc2ccccc21	4µM*	19µM*	2.8µM*	x	x	u
CC(C)c1ccc(O)c(NC(=S)NC(=O)c2ccc3c(c2)OCO3)c1	2.2µM*	6.7µM*	u	x	x	22%
O=C(OCCc1cc2ccccc2c(=O)o1)c1ccc(C(F)(F)F)cc1	-5%	5%	1%	x	x	3%
O=C(Nc1nc2ccccc2[nH]1)C1CCC1	u	17µM*	2.8µM*	13µM*	u	u
COc1ccc(C(c2c(O)ccc3ccccc23)N2CCOCC2)c(OC)c1 (stereo not drawn)	-3%	12µM*	4%	u	11%	u
O=C(Nc1ccon1)c1ccc(Br)s1	12%	-12%	9%	x	x	-4%
O=C(Nc1cccc(-c2csc(Nc3ccccc3)n2)c1)c1ccccc1	u	1.7µM*	u	x	x	-3%
C/C(=N\OC(=O)c1c(-c2c(F)cccc2Cl)noc1C)c1nccs1	-9%	7%	-3%	x	5%	-1%
O=C(Nc1ccc2c(c1)OCO2)N1CCN(Cc2ccco2)CC1	u	0.95µM*	0.79µM*	x	x	u
Cc1c(/C=N\NC(=O)c2ccc([N+](=O)[O-])cc2)cnn1C	1%	-17%	2%	0%	-5%	1%
Cc1ccc2oc(-c3ccc(NC(=O)CC(C)C)cc3)nc2c1	0.28µM*	0.76µM*	u	u	-3%	2.3µM*
CC(C)C(=O)Nc1ccc(-c2nc3ccccc3c(=O)o2)cc1	9%	0.3µM*	3%	x	-9%	-1%
c1ccc(-c2noc(-c3cccc4ccccc34)n2)nc1	u	0.76µM*	28%	16µM*	-22%	u
CCOC(=O)N/N=C/c1ccccc1-c1cc(OC)ccc1OC	x	x	x	17%	3%	x
CC(C)Cn1c(/C=C/c2ccco2)nc2ccccc21	-3%	u	-3%	-5%	-1%	2%
COc1cccc(C(=O)CSc2nccn2C)c1	1.6µM*	17µM*	2.5µM*	x	x	u
COC(=O)N/N=C/c1cc(N=Nc2ccccc2Cl)ccc1O	u	6µM*	u	x	x	5%
Cc1cc(C)cc(OCC(=O)Nc2cccc(S(=O)(=O)NC3=NCCC3)c2)c1	-16%	-12%	-1%	x	x	-2%
CCOc1ccc(C(=O)Nc2ccc(S(=O)(=O)N3CCN(C)CC3)cc2)cc1	7%	5%	7%	x	x	-8%
Cc1ccc(S(=O)(=O)N2CCN(Cc3ccccc3)CC2)c(C)c1NS(C)(=O)=O	x	0%	x	x	x	x

Screens (PubChem BioAssay)
